Bioassay records from PubChem.
Rab2A wt mod = changes GTP binding to wildtype dog Rab2A, up or down. GTP binding activity, % at 10 µM. GST-Rab2 wt beads, Bodipy-GTP binding, flow cytometry. actives 0.19% (n = 190,000);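 active = GTP binding activity at least 20 points away from 100%, either lowered or raised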;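 note: 0% = beads with excess unlabeled GTP and 100% = no-compound control corrected for plate trend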
HRas wt GTP bind = modulators of GTP binding to human HRas wildtype; actives 0.14% (n = 190,000); GST-Ras wt beads, Bodipy-FL-GTP binding, flow cytometry; actives lie on both sides; AID 759; GTP binding activity, % at 10 µM;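 active = GTP binding activity at least 20% away from the 100% baseline, either lowered as inhibitor or raised as activator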;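 note: 0% = unlabeled GTP competition control and 100% = no-compound control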
Target sequence (P01112 whole entry, looked up): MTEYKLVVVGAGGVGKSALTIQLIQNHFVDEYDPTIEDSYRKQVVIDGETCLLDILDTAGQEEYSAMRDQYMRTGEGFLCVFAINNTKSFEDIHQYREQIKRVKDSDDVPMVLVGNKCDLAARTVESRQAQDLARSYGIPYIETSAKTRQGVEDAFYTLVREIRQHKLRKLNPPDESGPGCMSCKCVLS
Rab7 wt modul = dog Rab7 wildtype GTP binding, inhibitors and activators; GTP binding activity (percent of control), % at 10 µM; AID 758; actives 0.055% (n = 190,000); GST-Rab7 beads, fluorescent GTP binding, flow cytometry; actives lie on both sides; untreated = 100%, excess cold GTP = 0%;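 active = fluorescent GTP binding to Rab7 beads changed by at least 20 points from the 100% baseline, either direction, mostly lower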;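 note: median green fluorescence of bound Bodipy-FL-GTP per Rab7 bead population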
Rac1 mut GTP = human Rac1 activated mutant GTP binding change; GST-Rac1 activated beads, fluorescent GTP binding, flow cytometry; actives lie on both sides; 100% means binding = to untreated wells; AID 764; P63000; actives 0.11% (n = 190,000); percent activity (GTP binding), % at 10 µM;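 active = GTP binding at least 20 percentage points away from the 100% baseline, in either direction, so actives lie on both sides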
Rac1 wt modul = human Rac1 wildtype GTP binding, inhibitors and activators; P63000; GST-Rac1 beads, fluorescent GTP binding, flow cytometry; actives lie on both sides; 0 = cold GTP competed, 100 = untreated; AID 757; actives 0.27% (n = 190,000); GTP binding activity (% of control), % at 10 µM;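 active = GTP binding activity at least 20 points away from the 100% control level, either lower or higher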
Cdc42 wt = modulators (inhibitors or activators) of GTP binding to human Cdc42 wildtype. P60953. GST-Cdc42 beads, Bodipy-GTP binding, flow cytometry; actives lie on both sides. percent activity (GTP binding), % at 10 µM. actives 0.2% (n = 190,000). AID 761;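 active = percent activity GTP binding at least 20 points away from the 100% baseline, either down as inhibitor or up as activator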;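 note: median bead fluorescence of bound Bodipy-FL-GTP at 100 nM; 0% = excess unlabeled GTP control and 100% = no compound control; below 100% means less GTP binding so inhibitor and above means activator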
Target sequence (P60953 whole entry, looked up): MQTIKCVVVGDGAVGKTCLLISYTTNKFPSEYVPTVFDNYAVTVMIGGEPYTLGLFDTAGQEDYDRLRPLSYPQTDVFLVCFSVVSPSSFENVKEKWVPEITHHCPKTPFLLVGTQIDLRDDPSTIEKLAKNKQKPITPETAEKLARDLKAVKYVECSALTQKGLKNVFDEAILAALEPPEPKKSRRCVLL
An asterisk follows results filed as active; [ ] = dose if it differs, or a comment. Rows were chosen to be rich in hits. Some 0.38% of all compounds tested hit in one or more screens of this group.

SMILES	Rab2A wt mod	HRas wt GTP bind	Rab7 wt modul	Rac1 mut GTP	Rac1 wt modul	Cdc42 wt
CC1=CC(=O)C=C(C)C1=NOS(=O)(=O)c1ccccc1	88	92	90	78*	89	91
C[C@@]1([C@@H](NC(=O)c2cccs2)c2ccc(-c3ccccc3)cc2)C[C@H]1C1CCCCC1	100	105	105	102	106	103
CCOC(=O)c1ccc(Nc2nc(C(=O)OCC)nc3ccccc23)cc1	73*	73*	81	82	82	69*
N=c1c(C(=O)NCc2ccco2)cc2c(=O)n3ccccc3nc2n1CCc1ccccc1	75*	77*	91	87	72*	80
CCOC(=O)c1c2c3c(cccc3[nH]c1=O)C(=O)c1ccccc1-2	65*	66*	84	80	76*	63*
O=C(CSc1nnc(-c2cccs2)o1)c1cccs1	96	98	97	95	96	97
COCCCNc1c2c3c(cccc3[nH]c1=O)C(=O)c1ccccc1-2	82	84	87	90	84	86
Cc1cc(C(=O)Oc2ccccc2C(=O)O)c(C)o1	116	110	104	119	127*[activator]	120*[activator]
COc1ccc(S(=O)(=O)N2CCCCC2)cc1NC(=O)c1ccc([N+](=O)[O-])o1	84	86	97	87	74*	82
Cc1ccc(-n2c(-c3cnccn3)n[nH]c2=S)c(Br)c1	82	80	84	80	81	79*
CCOc1cc(C=O)cc(Br)c1OCC(N)=O	97	95	99	96	97	96
COC(=O)c1cc2nc(-c3ccc(OC)c(OC)c3)cc(C(F)(F)F)n2n1	99	99	101	100	100	98
Cc1c(CCC(=O)O)c(=O)oc2cc3occ(-c4ccc(F)cc4)c3cc12	81	83	86	83	68*	80
CC(C)(C)C(=O)OCC1OC(n2cnc(C(N)=O)n2)C(O)C1O (stereo not drawn)	114	110	104	103	120*[activator]	119
CC(C)n1c(O)c(N=Nc2ccc(Cl)nn2)c2ccccc21	129*[activator]	121*[activator]	117	117	114	116
CCN(CC)S(=O)(=O)c1ccc2oc(C(=O)N3CCc4ccccc4C3)c(C)c2c1	108	110	109	107	128*[activator]	107
CC(=O)c1cc2c(cc1NC(=O)c1cccc(S(=O)(=O)N3CCN(C)CC3)c1)OCO2	82	84	98	89	78*	83
Cc1cc2ncn(CCC(=O)NC3CCCC3)c2cc1C	99	100	106	94	96	99
O=C(O)CSc1ccc2nnc(-c3cccnc3)n2n1	88	91	98	91	78*	87
O=C(CCCCCNc1nc(=S)[nH]c2ccccc12)NCCc1ccc(Cl)cc1	90	92	101	92	87	91
Cc1ccc(O)c(C(=O)c2cnn(C(=O)Cc3csc(C)n3)c2)c1	85	77*	79*	91	93	83
O=C(CCNS(=O)(=O)c1cccc2nsnc12)N1CCN(c2ccccn2)CC1	110	107	104	109	138*[activator]	122*[activator]
COCCn1c(=S)[nH]c2cc(C(=O)N3CCc4ccccc4C3)ccc2c1=O	103	102	103	95	124*[activator]	104
CN(NS(=O)(=O)c1ccc(Cl)cc1)c1ncc(C(F)(F)F)cc1Cl	92	94	91	90	93	90
CCc1cc(C(=O)N2CCCC(CNS(=O)(=O)c3cccs3)C2)n(C)n1 (stereo not drawn)	95	95	96	95	97	95
SMILES	Rab2A wt mod	HRas wt GTP bind	Rab7 wt modul	Rac1 mut GTP	Rac1 wt modul	Cdc42 wt
O=C(Cc1ccc(Nc2nc(=S)[nH]c3ccccc23)cc1)NC1CCCCC1	66*	68*	82	76*	57*	65*
COc1ccc(C(=O)N[C@H](C(=O)OCc2cc(=O)oc3cc(C)ccc23)C(C)C)cc1	31*	37*	20*	33*	33*	33*
O=C1c2ccccc2-c2onc3ccc(Oc4ccccc4)c1c23	79*	81	88	68*	79*	78*
O=C(O)c1cc(-c2ccc(/C=C3\NC(=O)N(c4ccc(Cl)cc4)C3=O)o2)ccc1Cl	80	81	94	77*	74*	74*
Cc1ccccc1Nc1n[nH]c(C)c1[N+](=O)[O-]	99	97	98	100	99	98
O=C(Nc1cccc(S(=O)(=O)N2CCCC2)c1)c1ccc2c(c1)OCO2	90	92	92	94	90	99
Cc1ccc(C)c(OCCn2cc(C(=O)O)c3ccccc32)c1	138*[activator]	129*[activator]	136*[activator]	136*[activator]	170*[activator]	140*[activator]
O=C(O)COc1ccccc1/C=N/Nc1ccc(S(=O)(=O)Nc2ccc(Cl)cc2)cc1[N+](=O)[O-]	84	87	94	80	84	79*
O=C(O)c1cccnc1SCc1cccc(Cl)c1	132*[activator]	125*[activator]	124*[activator]	127*[activator]	129*[activator]	131*[activator]
Cc1ccc(C(=O)Nc2onc(C)c2C#N)cc1	99	100	98	99	104	103
COc1ccc(-c2nn(CCC(=O)O)cc2/C=C/C(=O)O)cc1[N+](=O)[O-]	99	96	97	98	100	94
CN1C(=O)N(C)c2ccc(C=O)c3cccc1c23	82	86	89	86	77*	84
COc1ccc(Cl)cc1NC(=S)Nc1ccccc1C	96	97	101	93	97	97
COc1ccc(CCNC(=O)CCc2ccc(S(=O)(=O)NCC(C)C)cc2)cc1	99	102	97	101	104	99
O=C1NN(c2ccccc2)C(=O)/C1=C/c1ccc(-c2ccc(Cl)c(C(=O)O)c2)o1	87	88	93	84	88	87
O=[N+]([O-])c1cc(Br)c(O)c(C=Nc2ccc(N3CCOCC3)cc2)c1	87	88	97	84	84	79*
Oc1ccc(N=Cc2cc(Br)c(N3CCOCC3)o2)cc1	103	104	97	102	103	105
CCOC(=O)C(C(=O)OCC)c1cc(Br)c2noc3c2c1C(=O)c1ccccc1-3	99	96	102	89	94	103
Cc1ccccc1NC(=O)c1ccc(CN(c2ccccc2)S(=O)(=O)c2ccccc2)cc1	93	97	99	97	101	97
Cc1ccc(C(=O)CC(=O)c2cccc(F)c2)c(O)c1	96	98	95	100	102	99
